Measurements reported in PubChem BioAssay (Tox21).
Several values for one entry are separate records, joined by “and”; a condition that tells them apart may be missing. Equal values may be shown once. Inconclusive results are not listed. Where a call stands in place of a potency, no number is given. More than one record can exist for a structure, and the calls need not agree. Activity calls are given as the source filed them. Calls come from the whole dose curve; as a rule, active = well fitted cell-killing curve with a large enough effect in the repeat runs (not every such curve was filed as active); inconclusive = weak or mixed curves, or effect the other way; inactive = no such curve, though single readings can be large or run the other way.

experiment: qHTS assay to identify small molecule antagonists of the farnesoid-X-receptor (FXR) signaling pathway - cell viability counter screen (AID 743221); details: FXR-bla HEK293T viability, CellTiter-Glo luminescence, 16 h; series mostly up to 62.6 µM; note: nearly all actives have a fitted effect of over 50% in size
Description: National Center for Advancing Translational Sciences [NCATS]
NIH Chemical Genomics Center [NCGC]
U.S. Environmental Protection Agency [EPA]
National Institutes of Environmental Health Sciences [NIEHS]
National Toxicology Program [NTP]
U.S. Food and Drug Administration [FDA]
The farnesoid-X-receptor (FXR), a nuclear hormone receptor, is highly expressed in liver, intestine, kidney and adrenal cortex. Natural ligands of FXR are the bile acids (Cholic acid, Chenodeoxy cholic acid etc). FXR is an important regulator of diverse metabolic pathways, including the bile acid homeostasis, lipid and glucose metabolisms. FXR regulates the expression of target genes by binding either as a monomer or as a heterodimer with the retinoid X receptor (RXR). Numerous studies have reported that FXR exerts protective function during cholestasis, diabetes, liver regeneration, and cancer. To identify compounds that inhibit FXR signaling, GeneBLAzer FXR-UAS-bla HEK 293T cell line (Invitrogen, Carlsbad, CA) containing a beta-lactamase reporter gene under the control of a UAS response element was used to screen the Tox21 10K compound library. The cytotoxicity of the Tox21 compound library against the FXR-bla cell line was tested in parallel by measuring the cell viability using CellTiter-Glo assay in the same wells.
Tox21 Assay Protocol Summary:
FXR-bla cells were dispensed at 5000 cells/5uL/well in 1536-well black wall/clear bottom plates using a Multidrop Combi (Thermo Fisher Scientific, Waltham, MA) dispenser. After the assay plates were incubated at 37 C and 5% CO2 for 5 h, 23 nL of compounds dissolved in DMSO, positive controls or DMSO only was transferred to the assay plate by a Pintool station (Kalypsys, San Diego, CA), followed by addition of 1 uL Chenodeoxycholic acid (50 uM, final concentration in the wells). The assay plates were incubated at 37C for 16 h. After 1 uL of LiveBLAzerTM B/G FRET substrate was added using a Bioraptr Flying Reagent Dispenser (FRD) workstation (Beckman Coulter, Indianapolis, IN), the plates were incubated at room temperature for 2 h, and fluorescence intensity was measured by an Envision plate reader (PerkinElmer, Shelton, CT). For cell viability readout that measures cytotoxicity, 4uL/well of CellTiter-Glo reagent was added into the assay plates using a Bioraptr FRD. After 30 min incubation at room temperature, the luminescence intensity in the plates was measured using a ViewLux plate reader (PerkinElmer).
Potency is the fitted concentration of half-maximal effect.

Row | Structure (SMILES) | Potency
1 | COc1ccc2c(c1)c(CC(=O)O)c(C)n2C(=O)c1ccc(Cl)cc1 | inactive
2 | C=CCc1ccc(O)c(OC)c1 | inactive
3 | CC1(C)O[C@@H]2C[C@H]3[C@@H]4CCC5=CC(=O)C=C[C@]5(C)[C@@]4(F)[C@@H](O)C[C@]3(C)[C@]2(C(=O)CO)O1 | inactive
4 | COc1ccc2cc(S(=O)(=O)N[C@H](CC(=O)N[C@H](Cc3ccc(CN4[C@H](C)CCC[C@@H]4C)cc3)C(=O)N(C)C(C)C)c3ccc4c(c3)OCO4)ccc2c1 | 52 µM (active)
5 | CNNCc1ccc(C(=O)NC(C)C)cc1 | inactive
6 | CCOc1ccc(NC(C)=O)cc1 | inactive
7 | CN(C)C(=O)Nc1ccc(Cl)c(Cl)c1 | inactive
8 | C=C(C)C(=O)OCC(C)O (stereo not given) | inactive
9 | CC(=O)CC(c1ccccc1)c1c(O)c2ccccc2oc1=O (stereo not given) | inactive
10 | CN1[C@@H]2CC(OC(=O)[C@H](CO)c3ccccc3)C[C@H]1[C@@H]1O[C@@H]12 (stereo not given in full) | inactive
11 | CN(C)CCOC(C)(c1ccccc1)c1ccccn1 (stereo not given) | inactive
12 | Cc1cc(C)nc(NS(=O)(=O)c2ccc(N)cc2)n1 | inactive
13 | C=C1CC[C@H](O)C/C1=C\C=C1/CCC[C@]2(C)[C@@H]([C@H](C)CCCC(C)C)CC[C@@H]12 | 48.5 µM (active)
14 | O=S1(=O)OC(c2ccc(O)cc2)(c2ccc(O)cc2)c2ccccc21 | inactive
15 | O=C1NS(=O)(=O)c2ccccc21 | inactive
16 | O=c1[nH]cnc2c1ncn2[C@H]1CC[C@@H](CO)O1 | inactive
17 | CN[C@H]1CC[C@@H](c2ccc(Cl)c(Cl)c2)c2ccccc21 | 26.6 µM (active)
18 | O=c1[nH]cc(F)c(=O)[nH]1 | inactive
19 | CN1CCC[C@H]1c1cccnc1 | inactive
20 | CCCCC(CC)C(=O)O (stereo not given) | inactive

Row | Structure (SMILES) | Potency
21 | CS(=O)(=O)OCCCCOS(C)(=O)=O | inactive
22 | Nc1ccc(S(N)(=O)=O)cc1 | inactive
23 | O=C1O[C@H]([C@@H](O)CO)C(O)=C1O | inactive
24 | CC1(C)S[C@@H]2[C@H](NC(=O)[C@H](N)c3ccccc3)C(=O)N2[C@H]1C(=O)O | inactive
25 | CC/C(=C(\c1ccccc1)c1ccc(OCCN(C)C)cc1)c1ccccc1 | inactive and 49.4 µM (active) and 54.9 µM (active)
26 | CN(C)CCOC(c1ccccc1)c1ccccc1 | inactive
27 | CC(C)NCC(O)c1ccc(O)c(O)c1 (stereo not given) | inactive
28 | OC[C@H]1O[C@H](O[C@]2(CCl)O[C@H](CCl)[C@@H](O)[C@@H]2O)[C@H](O)[C@@H](O)[C@H]1Cl | inactive
29 | CC12CCC(CC1)C(C)(C)O2 | inactive
30 | Cc1cn([C@H]2C=C[C@@H](CO)O2)c(=O)[nH]c1=O | inactive
31 | C/C=C/C=C/C(=O)O | inactive
32 | CCCCCCCCCCCC[N+](C)(C)Cc1ccccc1 | 53.9 µM (active) and 59.7 µM (active) and 29.8 µM (active)
33 | NC(CO)(CO)CO | inactive
34 | CN(N=O)C(=O)N[C@@H]1[C@@H](O)[C@H](O)[C@@H](CO)O[C@@H]1O | inactive
35 | O=C1NC(=O)C(c2ccccc2)(c2ccccc2)N1 | inactive
36 | CCCCCCc1ccc(O)cc1O | inactive
37 | COc1ccc(CN(CCN(C)C)c2ccccn2)cc1 | inactive
38 | Cc1ncc([N+](=O)[O-])n1C | inactive
39 | CC(C)C(=O)Nc1ccc([N+](=O)[O-])c(C(F)(F)F)c1 | inactive
40 | C1=CC2C3C=CC(C3)C2C1 (stereo not given) | inactive
